High-throughput results as filed in PubChem BioAssay.
Only some compounds are listed: those with a hit (about 3.8% of all), similar ones and a draw of the others.
Gli-Sufu antag = Gli-Sufu pathway antagonists, primary screen, luciferase luminescence, Sufu-KO-LIGHT cells, uHTS. inhibition, % at 5 µM. Sufu-KO-LIGHT fibroblasts, Gli luciferase reporter luminescence. 0.74% of 340,000 active;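 active = inhibition above about 55%, limit read from the data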;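 also: 0% = DMSO-treated cells and 100% = wells with medium but no cells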
Jurkat NFkB inh = inhibitors of induced NF-kB luciferase reporter, primary screen, TCR NF-kB activation inhibitor project, cell-based, luminescence, uHTS. Jurkat, PMA/ionomycin-induced NF-kB luciferase reporter. inhibition, % at 4 µM. 0.53% of 330,000 active. AID 435003, 2010; in the data active = inhibition above about 50%
697 NFkB inh = inhibitors of PMA/ionomycin-induced NF-kB reporter, 697 cells, primary screen, B-cell NF-kB inhibitor project, cell-based, luminescence, uHTS; inhibition, % at 4 µM; 0.33% of 330,000 active; 697 B-cell NF-kB luciferase reporter, 16 h; in the data active = inhibition above about 35%
Mdm2 MdmX PPI = inhibitors of human Mdm2-MdmX association, primary screen, cell-based, luminescence, split luciferase, SaOS-2, uHTS; SaOS-2 split-luciferase Mdm2/MdmX complementation; inhibition, % at 8 µM; 3% of 330,000 active;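 active = inhibition of at least 50% at 8 µM in the primary screen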
Target sequence (O15151 whole entry, looked up): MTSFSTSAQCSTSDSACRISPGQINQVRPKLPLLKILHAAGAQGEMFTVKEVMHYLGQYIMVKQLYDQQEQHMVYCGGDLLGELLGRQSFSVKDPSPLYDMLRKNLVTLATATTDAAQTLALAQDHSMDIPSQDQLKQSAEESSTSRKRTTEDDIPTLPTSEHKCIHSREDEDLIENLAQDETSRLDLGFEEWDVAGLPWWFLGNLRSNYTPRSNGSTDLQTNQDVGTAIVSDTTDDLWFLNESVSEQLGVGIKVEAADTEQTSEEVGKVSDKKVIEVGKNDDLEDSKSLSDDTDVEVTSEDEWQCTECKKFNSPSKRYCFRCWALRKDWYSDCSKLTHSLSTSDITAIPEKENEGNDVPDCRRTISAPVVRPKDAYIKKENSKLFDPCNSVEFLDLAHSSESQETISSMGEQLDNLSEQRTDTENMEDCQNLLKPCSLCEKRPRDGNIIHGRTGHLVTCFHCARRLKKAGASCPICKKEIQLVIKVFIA
Target sequence (Q00987 whole entry, looked up): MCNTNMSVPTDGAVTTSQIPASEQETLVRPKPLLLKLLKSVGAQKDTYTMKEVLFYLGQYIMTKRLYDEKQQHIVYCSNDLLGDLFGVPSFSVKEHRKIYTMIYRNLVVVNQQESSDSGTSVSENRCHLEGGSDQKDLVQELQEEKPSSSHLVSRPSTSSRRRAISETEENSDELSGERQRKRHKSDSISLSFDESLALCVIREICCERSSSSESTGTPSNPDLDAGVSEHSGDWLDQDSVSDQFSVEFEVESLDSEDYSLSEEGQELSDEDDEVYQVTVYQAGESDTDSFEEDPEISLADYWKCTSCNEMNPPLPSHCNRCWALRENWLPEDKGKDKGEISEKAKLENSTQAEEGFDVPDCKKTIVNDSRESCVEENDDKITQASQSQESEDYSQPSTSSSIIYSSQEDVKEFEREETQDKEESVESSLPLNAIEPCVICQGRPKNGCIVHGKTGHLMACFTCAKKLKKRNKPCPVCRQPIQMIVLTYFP
Shn3 3UTR inh = reduction of Shn3 3'UTR firefly luciferase signal, primary screen, Schnurri-3 inhibitor project, cell-based, Clone20 osteoblasts, set 2; Clone20 osteoblast Shn3 3'UTR firefly luciferase, 24 h; inhibition, % at 12.5 µM; 0.52% of 360,000 active;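 active = mean inhibition of at least 75% with every replicate also reaching 75%; inconclusive = mean inhibition at least 75% but some replicate below; inactive = mean inhibition below 75%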;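 also: 0% = median of neutral control wells and 100% = pilot-screen positive control compound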
Mdm2-MdmX conf = Mdm2-MdmX complex disruptors, retested hits, confirmation, luminescence, single concentration | 55% of 10,000 active | AID 489028, 2010 | Mdm2-MdmX binding, luminescent assay | shares compounds with Mdm2 MdmX PPI | inhibition, % at 8 µM; in the data active = inhibition above about 40%
FLuc counter = full-length luciferase signal inhibition, confirmation, counter-screen for Mdm2/MdmX interaction inhibitor project, cell-based, single concentration, SaOS-2 | shares compounds with Mdm2 MdmX PPI | SaOS-2 full-length luciferase counterscreen, luminescence | inhibition, % at 8 µM | 77% of 6,200 active | AID 504607, 2011;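 active = mean inhibition at 8 µM reaching about 37%, which flags the compound as non-specific, limit read from the data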;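 also: p53-null SaOS-2 cells with luciferase driven by a doxycycline-inducible promoter; compound on cells about two nights before reading with doxycycline added after day one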
Gli-Sufu confirm = Gli-SUFU pathway antagonists, confirmation, single concentration, luciferase luminescence, Sufu-KO-LIGHT cells; shares compounds with Gli-Sufu antag; Gli luciferase reporter; inhibition, % at 5 µM; 40% of 2,500 active;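 active = mean inhibition at 5 µM reaching about 45%, limit read from the data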;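 also: plate controls were DMSO-treated cells for no effect and wells lacking cells for full effect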
Gli cytotox = cytotoxicity in Sufu-KO-LIGHT cells, confirmation, cytotoxicity control for Gli-SUFU antagonist project, cell-based, ATP luminescence, single concentration. shares compounds with Gli-Sufu antag. cytotoxicity, % at 5 µM. 32% of 2,500 active. AID 651994, 2013;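 active = mean cytotoxicity at 5 µM above about 25%, limit read from the data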;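 also: cells exposed to compound overnight for roughly 16 to 18 hours; plate controls were DMSO wells with cells for no effect and medium without cells for full effect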
Wnt3a counter = Wnt3a reporter signal inhibition, confirmation, counter-screen for Gli-SUFU antagonist project, Wnt-LIGHT cells, luminescence, single concentration | shares compounds with Gli-Sufu antag | Wnt3a-driven luciferase reporter | inhibition, % at 6.25 µM | 20% of 2,500 active;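 active = mean inhibition above about 25%, limit read from the data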
Starred values were filed as active, the others as inactive.

`O=C(N[C@@H]1C/C=C\C[C@@H](CC(=O)N(CCO)Cc2ccccc2)C(=O)NC[C@H](c2ccccc2)OC1=O)OCC1c2ccccc2-c2ccccc21` gave Gli-Sufu antag 59*, Jurkat NFkB inh 19, 697 NFkB inh -7, Mdm2 MdmX PPI 61*, Shn3 3UTR inh 88*, Mdm2-MdmX conf 11, Gli-Sufu confirm 62*, Gli cytotox 23 and Wnt3a counter 16.
For CN(C(=O)c1ccc(NC(=O)Cc2cccc(NC(=O)C3CCCN(C(=O)C4CCCC4)C3)c2)cc1)C1CCCC1 (stereo not given) the results were Gli-Sufu antag 3, Jurkat NFkB inh 13, 697 NFkB inh 1, Mdm2 MdmX PPI -5 and Shn3 3UTR inh 7.
Screening O=C(NC(Nc1nc2ccc([N+](=O)[O-])cc2s1)(C(F)(F)F)C(F)(F)F)c1cccnc1 returned Gli-Sufu antag 84*, Jurkat NFkB inh 13, 697 NFkB inh -18, Mdm2 MdmX PPI 100*, Shn3 3UTR inh 83, Mdm2-MdmX conf 94*, FLuc counter 22, Gli-Sufu confirm 87*, Gli cytotox 35* and Wnt3a counter 81*.
Cc1cc(Nc2ccc([N+](=O)[O-])cc2)c2ccccc2n1 was read as Gli-Sufu antag 56*, Jurkat NFkB inh -4, 697 NFkB inh -12, Mdm2 MdmX PPI 93*, Shn3 3UTR inh 32, Mdm2-MdmX conf 70*, FLuc counter 55*, Gli-Sufu confirm 38, Gli cytotox 13 and Wnt3a counter 3.
`CCN(CCS(=O)(=O)c1ccc(Br)cc1)Cc1nc2ccccc2c(=O)[nH]1` gave Gli-Sufu antag -2, Jurkat NFkB inh -18, 697 NFkB inh 10, Mdm2 MdmX PPI 15 and Shn3 3UTR inh -22.
For CC(C)(C)C(=O)Nc1c2c(nn1-c1ccccc1)CSC2 the results were Gli-Sufu antag -13, Jurkat NFkB inh 5, 697 NFkB inh -2, Mdm2 MdmX PPI 13 and Shn3 3UTR inh -2.
CCN(CC)c1ccc(/C=N/NC(=O)c2c(Cl)cnn2C)c(O)c1 was read as Gli-Sufu antag 87*, Jurkat NFkB inh 32, 697 NFkB inh -3, Mdm2 MdmX PPI 71*, Shn3 3UTR inh 79, Mdm2-MdmX conf 81*, FLuc counter 27, Gli-Sufu confirm 68*, Gli cytotox 33* and Wnt3a counter 59*.
For Cc1cc2c(cc(C(=O)OCC(=O)NCc3cccs3)n2C(C)C)o1 the results were Gli-Sufu antag 50, Jurkat NFkB inh 35, 697 NFkB inh -60, Mdm2 MdmX PPI 63*, Shn3 3UTR inh 13, Mdm2-MdmX conf 50*, FLuc counter 77*, Gli-Sufu confirm 31, Gli cytotox 56* and Wnt3a counter -36.
COc1ccc2cc([C@@H](C)C(=O)O)ccc2c1 was read as Gli-Sufu antag 53, Jurkat NFkB inh -14, 697 NFkB inh -12, Mdm2 MdmX PPI 8, Shn3 3UTR inh -2, Gli-Sufu confirm 16, Gli cytotox 6 and Wnt3a counter -38.
CCOC(=O)N1CCN(C(=O)Cn2ccc3c(OC)cccc3c2=O)CC1 was read as Gli-Sufu antag 54, Jurkat NFkB inh -6, 697 NFkB inh 11, Mdm2 MdmX PPI -22, Shn3 3UTR inh 7, Gli-Sufu confirm 21, Gli cytotox 0 and Wnt3a counter 10.
For COc1ccc(NC(=O)/C(C#N)=C\c2cc(C)n(-c3ccc4c(c3)OCO4)c2C)cc1 the results were Gli-Sufu antag 64*, Jurkat NFkB inh 46, 697 NFkB inh -54, Mdm2 MdmX PPI 58*, Shn3 3UTR inh 26, Mdm2-MdmX conf 55*, FLuc counter 75*, Gli-Sufu confirm 56*, Gli cytotox 56* and Wnt3a counter -65.
`CCc1nc2ccc(C(=O)NCCCN3CCCC3=O)cn2c1N(C)Cc1ccc(OC)cc1` gave Shn3 3UTR inh -12.
Screening N#C/C(=C\c1cccc([N+](=O)[O-])c1)c1nnc2n1CCCCC2 returned Gli-Sufu antag 12, Jurkat NFkB inh -2, 697 NFkB inh 13, Mdm2 MdmX PPI 23 and Shn3 3UTR inh 15.
Cc1cccc(-n2ncc3c(N(C)C4CCCCC4)ncnc32)c1 was read as Gli-Sufu antag 56*, Jurkat NFkB inh 27, 697 NFkB inh -79, Mdm2 MdmX PPI 90*, Shn3 3UTR inh 76, Mdm2-MdmX conf 87*, FLuc counter 84*, Gli-Sufu confirm 76*, Gli cytotox 69* and Wnt3a counter 99*.
`O=C(C[C@H]1C/C=C\C[C@H](NC(=O)OCC2c3ccccc3-c3ccccc32)C(=O)O[C@H](c2ccccc2)CNC1=O)N[C@H](CO)Cc1ccccc1` gave Gli-Sufu antag 63*, Jurkat NFkB inh -13, 697 NFkB inh -9, Mdm2 MdmX PPI 78*, Shn3 3UTR inh 42, Mdm2-MdmX conf 47*, FLuc counter 56*, Gli-Sufu confirm 54*, Gli cytotox 34* and Wnt3a counter -12.
Screening COc1ccc(-n2ncc3c(N(C)C4CCCCC4)ncnc32)cc1 returned Gli-Sufu antag 60*, Jurkat NFkB inh -5, 697 NFkB inh -162, Mdm2 MdmX PPI 88*, Shn3 3UTR inh 64, Mdm2-MdmX conf 92*, FLuc counter 102*, Gli-Sufu confirm 80*, Gli cytotox 77* and Wnt3a counter 99*.
